Most compounds without a hit are left out; they make up all but 2.1% or so of the library.
aSyn yeast inh: qHTS of alpha-syn Inhibitors. Yeast expressing alpha-synuclein, growth rescue, BacTiter-Glo, 24 h. AID 652106, 2013. Potency, µM (titrated, usually from 46.1 µM), most hits filed as activators. 0.14% of 370,000 active; further: nearly all actives have a fitted effect of over 65% in size
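Rescue of yeast growth: cells expressing toxic alpha-synuclein, induced in galactose at OD600 0.02, incubated with compound 24 h at 30 C. ATP luminescence quantified growth; inhibitors of toxicity appear as activators.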
TDP43 rescue: qHTS of TDP-43 Inhibitors | TDP-43 expressing yeast growth rescue, BacTiter-Glo, 24 h | Potency, µM (doses to about 46.1 µM), most hits filed as activators | 1.8% of 410,000 active | AID 652104, 2013; further: nearly all actives have a fitted effect of over 50% in size
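Yeast expressing TDP-43 (pregrown in raffinose, seeded at OD600=0.02 in galactose medium) exposed to compounds 24 hr at 30 deg C. Growth read by BacTiter-Glo luminescence; rescue of toxicity appears as increased signal.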
FUS yeast rescue: qHTS for Suppressors of FUS Proteinopathy: Primary screen using FUS-linked yeast assay; 0.24% of 390,000 active; S. cerevisiae FUS-expressing, growth rescue, OD600, 24 h; Potency, µM (doses to about 76.6 µM), usual class: activators; AID 1347120, 2019; further: nearly all actives have a fitted effect of over 55% in size
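Read-out: OD at 600 nm after 24hr at 30C, reporting rescue of FUS-induced yeast toxicity. Cells at OD 0.005 in galactose (2%) minimal medium; compounds tested in a dilution series; CP55940 titration from 92uM final as control.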
Abeta yeast res: qHTS for compounds that reverse cellular toxicity of Amyloid beta (A-beta) peptide in yeast: Primary Screen; yeast expressing A-beta42, growth rescue, OD600, 48 h; response scale: 0% DMSO, 100% iron-clioquinol control; Potency, µM (top dose mostly 46.1 µM), hits mostly activators; 0.063% of 410,000 active; AID 1347071, 2019; further: nearly all actives have a fitted effect of over 55% in size
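Yeast growth medium received pinned compounds, then yeast cells expressing toxic A-beta were added; plates incubated at 30 C for 48 hr. Growth read as absorbance at 600 nm, normalized to DMSO and equimolar FeCl3 plus clioquinol controls.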
Of the large screens only hits and unclear results are named; the others gave an inactive call. The call rests on the fitted dose curve; in most records, active means well fitted curve in the direction sought with a large enough effect; inconclusive means small, poorly fitted or top-dose-only effect, or another doubt; inactive means no such curve, though single readings can be large; an effect the other way counts as inactive or inconclusive.

Cc1cc(C(=O)C(=O)Nc2nncs2)c(C)n1-c1ccc(Cl)cc1	TDP43 rescue 11.2µM (no result: aSyn yeast inh)
CC(=O)Nc1ccc(-c2sc(Nc3cccc4ccccc34)n[n+]2-c2ccccc2)cc1	FUS yeast rescue 31.6µM
CC(C)(C)C1CCC(=NNC(=O)c2cc3c(s2)CCCC3)CC1 (stereo not given)	none (no result: FUS yeast rescue)
FC(F)Oc1ccc(NC(=S)NC2CCCCCCC2)cc1	Abeta yeast res 11µM
O=C(Nc1ccc(F)c(Cl)c1)C1CCCC1	none
CC1CC(C)CN(C(=O)CSCC(=O)Nc2nc(-c3cccs3)cs2)C1 (stereo not given)	none
Cc1ccc(NC(=O)Nc2cccs2)c(Cl)c1	TDP43 rescue 13µM
CC(C)OCCCn1c(=O)c2ccccc2n2c(-c3ccccc3)nnc12	none (no result: aSyn yeast inh)
Cc1ccc(Cc2nc3ccccc3nc2SCC(=O)N2CCCc3ccccc32)cc1	none (no result: aSyn yeast inh)
CCOc1ccc(C(=O)NCCc2sc(-c3ccc(OC)c(OC)c3)nc2C)cc1	TDP43 rescue 15.8µM
CC1=NN(/C(=N\c2nnc(C)s2)Nc2ccccc2)[C@H](c2cccc3ccccc23)S1	TDP43 rescue inconclusive, FUS yeast rescue inconclusive
CCCCS(=O)(=O)CC(O)CSc1nc(-c2ccc(C)cc2)cc(-c2ccccc2)c1C#N (stereo not given)	none (no result: aSyn yeast inh)
CCCCN(CC)CCNC(=O)C1CCN(c2nnc(C)c3c(C)n(-c4ccc(C)cc4)nc23)CC1	none (no result: aSyn yeast inh)
O=C(NOC(=O)c1ccccc1F)c1ccc(OC(F)F)cc1	none
Cc1ccc(-c2nc(P(=O)(c3ccccc3)c3ccccc3)c(N3CCOCC3)o2)cc1	none
CCc1nn(CCCC(=O)N2CCN(c3cccc(OC)c3)CC2)c(=O)c2cc3occc3n12	none (no result: aSyn yeast inh)
CCc1cccc(N=c2c([N+](=O)[O-])nn(-c3ccc(Cl)cc3)n2O)c1	TDP43 rescue 7.9µM
O=C(COC(=O)CCC(=O)c1ccc(Cl)cc1)NCc1ccc(F)cc1	TDP43 rescue 14.1µM
COc1ccc(-c2csc(C(NC(C)=O)c3cccc(F)c3)n2)cn1 (stereo not given)	none
Cc1ccccc1CS(=O)(=O)Cc1ccc(C(=O)Nc2c(C)cccc2C)o1	none (no result: aSyn yeast inh, TDP43 rescue, Abeta yeast res)
CCOC(=O)C(C(=O)OCC)C(Nc1cccc(Br)c1)c1ccccc1 (stereo not given)	TDP43 rescue 13µM
COc1ccc(CCCNC(=O)C2Cc3c(-c4ccccc4)ccnc3O2)cc1 (stereo not given)	TDP43 rescue 32µM
CCc1nnc(NC(=O)c2ccc(S(=O)(=O)N3CCCC(C)C3)cc2)o1 (stereo not given)	aSyn yeast inh 22µM, TDP43 rescue inconclusive, Abeta yeast res inconclusive
CC1CCC/C(=C\Nc2ccc3c(c2)OCO3)C1=O (stereo not given)	FUS yeast rescue 16µM
CCOC(=O)c1c(N)sc2c1CCC1C(=O)N(C3CCCCC3)C(=O)C21 (stereo not given)	FUS yeast rescue 28.2µM
O=C(Nc1ccc(F)cc1F)Nc1csc2ccccc12	TDP43 rescue 11µM
CCCCNC(=O)C(CC)n1c(SCc2cccc(F)c2)nc2ccncc21 (stereo not given)	none (no result: TDP43 rescue, FUS yeast rescue, Abeta yeast res)
CCOC(=O)CSc1nc2sc(C)c(C)c2c(=O)n1C	TDP43 rescue 11.2µM
Cc1cccc(-n2c(=O)c3c(c4cc(C)ccc4n3C)n(CC(=O)NCCC3=CCCCC3)c2=O)c1	none (no result: aSyn yeast inh)
COc1cccc(NC(=O)C2CCCN2C(=O)NCc2ccccc2)c1 (stereo not given)	none (no result: aSyn yeast inh, TDP43 rescue, Abeta yeast res)
COc1ccc(NC(=O)C2Cc3c(-c4cccc(C(C)=O)c4)ccnc3O2)cc1 (stereo not given)	TDP43 rescue 22µM
O=C1OC(/C(=C\Nc2ccc(F)cc2F)[N+](=O)[O-])c2ccccc21 (stereo not given)	aSyn yeast inh 18µM, TDP43 rescue inconclusive
Cc1ccc(CNC(=O)c2ccc3oc(=O)n(Cc4ccccc4)c3c2)cc1	none (no result: aSyn yeast inh)
O=C(/C(=N/O)c1ccccc1)c1ccccc1	TDP43 rescue 22µM
COc1cccc(NC(=O)c2cc(-c3ccco3)nc3ccccc23)c1	none
Clc1ccc(COn2c(-c3ccccc3)nc3ccccc32)cc1	TDP43 rescue 18µM
Cc1ccnc(NC(=O)c2cc([N+](=O)[O-])cc([N+](=O)[O-])c2)c1	none
Cc1cc(C)c([N+](=O)[O-])cc1-c1ccc(/C=N/c2c(-c3ccco3)nc3ccccn23)o1	TDP43 rescue 14µM
COc1ccc([C@H]2OC(=O)C[C@@H]2C(=O)N2CCN(c3ccccc3F)CC2)cc1OC	none (no result: aSyn yeast inh, TDP43 rescue, Abeta yeast res)
O=C(c1ccco1)N1CCN(c2ncnc3scc(-c4ccc(F)cc4)c23)CC1	TDP43 rescue 17.8µM
COc1ccc(N2CCN(C(=O)CSc3c4c(nc5ccc(Cl)cc35)CCCC4)CC2)cc1	TDP43 rescue 32µM, FUS yeast rescue inconclusive (no result: aSyn yeast inh)
COc1ccc(Nc2c3c(nc4ccc(NC(=O)c5cc(Cl)ccc5OC)cc24)CCCC3)cc1OC	FUS yeast rescue inconclusive (no result: aSyn yeast inh)
CC1=NN(/C(=N\c2nnc(C)s2)Nc2ccc(C)cc2)[C@H](c2ccc(C)cc2)S1	TDP43 rescue 13µM
CCOC(=O)C1C(=O)C=C(c2ccc([N+](=O)[O-])cc2)CC1c1ccccc1 (stereo not given)	TDP43 rescue 20µM
CC(OC(=O)c1ccc(NS(=O)(=O)c2cccs2)cc1)C(=O)N(C)C1CCCCC1 (stereo not given)	FUS yeast rescue 32µM
Cc1ccccc1C(=O)Nc1sc2c(c1C(=O)N1CCCCC1)CCC(C)C2 (stereo not given)	TDP43 rescue 18µM (no result: aSyn yeast inh)
COCCn1c(CCC(=O)O)ccc1-c1cccs1	none
CCCn1c2ccccc2c2cnn(CC(=O)NCCCN(Cc3ccccc3)C(C)C)c(=O)c21	none (no result: aSyn yeast inh)
COc1ccccc1N1CCN(C(=O)COc2ccc(Cl)cc2Br)CC1	aSyn yeast inh 28µM, TDP43 rescue 14µM
c1ccc(CNc2nc(NCc3ccco3)nc(N3CCOCC3)n2)cc1	none
CCCC(CC)Sc1nc2c([nH]1)c(=S)n(C)c(=O)n2C (stereo not given)	TDP43 rescue 35µM (no result: FUS yeast rescue)
Cc1occc1C(=O)N1CCN(c2ccc(Cl)cc2)CC1	TDP43 rescue 10µM
Cc1cccc(C)c1NC(=O)c1ccc([N+](=O)[O-])s1	none
CCOc1ccc(-c2nc(N)ncc2-c2ccc(OC)cc2)c(O)c1	none (no result: FUS yeast rescue)
CC(C)Oc1ccc(C2CC(=O)N(c3cccc(Br)c3)C2=O)cc1 (stereo not given)	TDP43 rescue 20µM
COc1ccc(C=C(C(=O)c2ccccc2)c2ccccc2)cc1	none
CCc1nnc(NC(=O)c2ccc(S(=O)(=O)N(CC(C)C)CC(C)C)cc2)o1	aSyn yeast inh 22µM, TDP43 rescue inconclusive
Cc1ccc2[nH]c(=O)c(CN(Cc3ccccc3)Cc3nnnn3Cc3ccco3)cc2c1	none (no result: TDP43 rescue, FUS yeast rescue, Abeta yeast res)

Bioassay records from PubChem BioAssay.
